Results: PubChem BioAssay (Tox21)
Results filed as inconclusive are left out. Active and inactive are the calls of the source. Unless noted, calls come from the whole dose curve.

Legend:
[1] = Nuclear factor erythroid 2-related factor 2/antioxidant responsive element (Nrf2/ARE) small molecule agonists: qHTS cell viability counter screen in human keratinocytes (AID 1919968; active = well fitted curve in the direction sought with a large enough effect in the repeat runs; an effect the other way counts as inactive or inconclusive; note: nearly all actives have a fitted effect of over 55% in size)
Procedure, shortened: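 Cells of the KeratinoSens line were plated at 1,500 per well and left for 5 h before compound transfer from DMSO stocks. After a 23 h incubation (37 C, 5% CO2), CellTiter-Fluor was added. Signal was taken as fluorescence intensity 1 h later.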

[2] = target: Gonadotropin-releasing hormone receptor (Homo sapiens) (UniProt P30968); experiment: Human gonadotropin-releasing hormone receptor (GnRHR) small molecule agonists, calcium flux assay in GnRHR-HEK293 cells (AID 1920063); note: nearly all actives have a fitted effect of over 35% in size
Chain of Gonadotropin-releasing hormone receptor (Homo sapiens) (P30968 whole entry, looked up): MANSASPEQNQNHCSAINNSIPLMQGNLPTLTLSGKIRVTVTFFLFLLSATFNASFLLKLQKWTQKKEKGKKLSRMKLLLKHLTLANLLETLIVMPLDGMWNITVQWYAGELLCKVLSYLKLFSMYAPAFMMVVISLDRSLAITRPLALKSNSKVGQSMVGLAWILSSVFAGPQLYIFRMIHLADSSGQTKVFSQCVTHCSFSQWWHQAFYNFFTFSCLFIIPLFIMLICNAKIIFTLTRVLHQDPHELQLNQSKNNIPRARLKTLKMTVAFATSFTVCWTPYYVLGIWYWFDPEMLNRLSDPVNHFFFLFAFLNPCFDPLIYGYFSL
Procedure, shortened: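 Compounds dissolved in DMSO are pin-transferred onto dye-loaded GnRHR-HEK293 cells, which were seeded 18 h before at 37 C/5% CO2. Calcium signal is read as fluorescence intensity at 1 s intervals for 3 min.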

[3] = target: KiSS-1 receptor (Homo sapiens) (UniProt Q969F8); experiment: Human kisspeptin (KISS1R) small molecule agonists, calcium flux assay in KISS1R-HEK293 cells (AID 1920064; active = well fitted curve in the direction sought with a large enough effect in the repeat runs; an effect the other way counts as inactive or inconclusive)
Chain of KiSS-1 receptor (Homo sapiens) (Q969F8 whole entry, looked up): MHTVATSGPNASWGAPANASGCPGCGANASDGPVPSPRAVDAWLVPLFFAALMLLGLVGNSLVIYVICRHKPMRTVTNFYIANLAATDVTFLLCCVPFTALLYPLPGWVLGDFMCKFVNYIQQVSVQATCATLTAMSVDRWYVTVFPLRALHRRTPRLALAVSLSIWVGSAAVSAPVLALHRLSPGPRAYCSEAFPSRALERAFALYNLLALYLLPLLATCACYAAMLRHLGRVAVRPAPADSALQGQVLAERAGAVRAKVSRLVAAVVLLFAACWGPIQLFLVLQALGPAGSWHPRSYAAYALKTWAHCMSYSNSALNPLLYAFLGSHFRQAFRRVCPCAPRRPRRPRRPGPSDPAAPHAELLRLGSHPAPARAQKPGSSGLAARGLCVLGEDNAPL
Procedure, shortened: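 Cell line: HEK293, stable human KISS1R. Dye loading 1 h at 37 C after 18 h culture. Read: kinetic fluorescence, 480/540 nm, 3 min at 1 s intervals.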

[4] = G protein-coupled receptor (GPCR) small molecule agonists, calcium flux assay: HEK293 wild type cell line counter screen (AID 1920065)
Procedure, shortened: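 Tox21 10K compounds, 15 concentrations each in triplicate, pin-transferred in DMSO onto dye-loaded cells; kinetic read at 480/540 nm for 3 min, 1 s intervals.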

[5] = p53 small molecule agonists, cell-based qHTS assay with human liver microsomes (AID 1963577); note: potency is the fitted concentration of half-maximal effect
Procedure, shortened: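 Compounds act here after metabolic activation: human liver microsomes and NADPH, both at 0.5 mg/mL final, were co-added to p53RE-bla cells. Incubation ran 16 h at 37 C, followed by LiveBLAzer detection.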

[6] = p53 small molecule agonists, cell-based qHTS assay with rat liver microsomes (AID 1963578)
Procedure, shortened: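 Read-out is beta-lactamase reporter fluorescence (LiveBLAzer, 2 h, room temperature, dark) in p53RE-bla cells treated 16 h at 37 C with compound, rat liver microsomes and NADPH, both 0.5 mg/mL final.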

[7] = p53 small molecule agonists, cell-based qHTS assay with human liver microsomes: qHTS cell viability counter screen (AID 1963579); note: nearly all actives have a fitted effect of over 45% in size
Procedure, shortened: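 Cells carrying the p53 response-element beta-lactamase reporter are treated for 16 h at 37 C with test compounds in the presence of human liver microsomes and NADPH (both 0.5 mg/mL final); ATP-based CellTiter-Glo luminescence then reports viability.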

[8] = p53 small molecule agonists, cell-based qHTS assay with rat liver microsomes: qHTS cell viability counter screen (AID 1963580); note: nearly all actives have a fitted effect of over 45% in size
Procedure, shortened: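 Rat liver microsome (0.5 mg/mL final) and NADPH (0.5 mg/mL final) co-incubation with compounds for 16 h at 37 C on HCT-116 p53RE-bla cells; cytotoxicity taken from intracellular ATP luminescence.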

[9] = p53 small molecule agonists, cell-based qHTS assay (AID 1963582; active = well fitted activation curve with a large enough effect in the signal ratio in the repeat runs, not every such curve was filed as active; the % refers to the signal ratio)
Procedure, shortened: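 16 h compound exposure (37 C) of p53 response element–bla cells, preceded by 5 h recovery at 37 C/5% CO2; read-out via LiveBLAzer B/G FRET substrate, 2 h RT, fluorescence intensity.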

[10] = target: 5-hydroxytryptamine receptor 2A (Homo sapiens) (UniProt P28223); experiment: 5-hydroxytryptamine receptor 2A (HTR2A) small molecule antagonists, cell-based qHTS assay (AID 1963586); note: nearly all actives have a fitted effect of over 45% in size
Chain of 5-hydroxytryptamine receptor 2A (Homo sapiens) (P28223 whole entry, looked up): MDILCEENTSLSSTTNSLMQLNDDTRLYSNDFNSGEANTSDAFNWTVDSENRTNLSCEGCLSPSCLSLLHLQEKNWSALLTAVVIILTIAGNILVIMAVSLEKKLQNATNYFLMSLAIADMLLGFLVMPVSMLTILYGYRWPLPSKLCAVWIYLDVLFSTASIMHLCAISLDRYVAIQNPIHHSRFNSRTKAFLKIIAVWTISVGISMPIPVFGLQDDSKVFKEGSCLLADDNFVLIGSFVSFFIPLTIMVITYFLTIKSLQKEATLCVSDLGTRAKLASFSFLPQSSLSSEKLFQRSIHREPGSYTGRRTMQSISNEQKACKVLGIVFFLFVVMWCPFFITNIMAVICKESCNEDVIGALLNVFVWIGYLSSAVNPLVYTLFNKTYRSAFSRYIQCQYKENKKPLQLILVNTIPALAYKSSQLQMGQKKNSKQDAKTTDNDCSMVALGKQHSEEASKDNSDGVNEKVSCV
Procedure, shortened: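 CHO cells stably expressing human HTR2A were plated for 18 h at 37 C, then loaded with calcium dye for 1 h. Compounds were preincubated 5 min at room temperature before DOI (4 nM solution) was added. Kinetic fluorescence was read for 3 min.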

[11] = target: 5-hydroxytryptamine receptor 2A (Homo sapiens) (UniProt P28223); experiment: 5-hydroxytryptamine receptor 2A (HTR2A) small molecule agonists, cell-based qHTS assay (AID 1963587); note: nearly all actives have a fitted effect of over 30% in size
Procedure, shortened: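 Kinetic calcium-flux fluorescence (2 min, 1 sec intervals) after compound addition in agonist mode. HTR2A-CHO cells were cultured 18 h, then dye-loaded 1 h at 37 C.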

[12] = target: Muscarinic acetylcholine receptor M1 (Homo sapiens) (UniProt P11229); experiment: Cholinergic receptor muscarinic 1 (CHRM1) small molecule agonists, cell-based qHTS assay (AID 1963589); note: nearly all actives have a fitted effect of over 35% in size
Chain of Muscarinic acetylcholine receptor M1 (Homo sapiens) (P11229 whole entry, looked up): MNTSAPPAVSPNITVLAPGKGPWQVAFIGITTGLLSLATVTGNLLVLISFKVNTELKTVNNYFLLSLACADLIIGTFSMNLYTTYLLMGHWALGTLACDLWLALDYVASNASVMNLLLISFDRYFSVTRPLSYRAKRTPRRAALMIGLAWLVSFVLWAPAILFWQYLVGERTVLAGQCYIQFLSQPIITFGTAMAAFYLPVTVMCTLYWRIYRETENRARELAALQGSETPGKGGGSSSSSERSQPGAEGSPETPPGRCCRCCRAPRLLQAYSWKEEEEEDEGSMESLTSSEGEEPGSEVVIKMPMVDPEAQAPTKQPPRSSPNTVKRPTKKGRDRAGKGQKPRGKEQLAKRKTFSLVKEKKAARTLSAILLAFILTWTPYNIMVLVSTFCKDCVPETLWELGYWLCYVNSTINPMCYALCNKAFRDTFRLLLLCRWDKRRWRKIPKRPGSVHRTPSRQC
Procedure, shortened: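 Homogeneous fluorescence calcium flux, agonist mode. Human M1-expressing CHO cells; compound dosed at 15 concentrations, three independent runs; signal sampled every 1 sec.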

[13] = cAMP Responsive Elements (CRE) small molecule agonists, cell-based qHTS assay (AID 1963590)
Procedure, shortened: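 HEK 293T cells stably bearing CRE-bla were plated at 2,000 cells per well and rested 18 h. Compounds, positive controls or DMSO were added for 3 h at 37 C. LiveBLAzer B/G substrate was then loaded for 2 h at room temperature.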

[14] = cAMP Responsive Elements (CRE) small molecule antagonists, cell-based qHTS assay (AID 1963591; active = well fitted inhibition curve with a large enough effect in the signal ratio in the repeat runs, not every such curve was filed as active; the % refers to the signal ratio)
Procedure, shortened: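 First, CRE-bla HEK293T cells settled 18 h at 37 C. Next, compound and 0.25 uM final NKH477 were applied for 3 h. Last, LiveBLAzer B/G substrate was loaded for 2 h at room temperature.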

[15] = target: Beta-2 adrenergic receptor (Homo sapiens) (UniProt P07550); experiment: Adrenergic beta2 receptor (ADRB2) small molecule antagonists, cell-based qHTS assay (AID 1963592); note: series mostly up to about 92 µM; nearly all actives have a fitted effect of over 50% in size
Chain of Beta-2 adrenergic receptor (Homo sapiens) (P07550 whole entry, looked up): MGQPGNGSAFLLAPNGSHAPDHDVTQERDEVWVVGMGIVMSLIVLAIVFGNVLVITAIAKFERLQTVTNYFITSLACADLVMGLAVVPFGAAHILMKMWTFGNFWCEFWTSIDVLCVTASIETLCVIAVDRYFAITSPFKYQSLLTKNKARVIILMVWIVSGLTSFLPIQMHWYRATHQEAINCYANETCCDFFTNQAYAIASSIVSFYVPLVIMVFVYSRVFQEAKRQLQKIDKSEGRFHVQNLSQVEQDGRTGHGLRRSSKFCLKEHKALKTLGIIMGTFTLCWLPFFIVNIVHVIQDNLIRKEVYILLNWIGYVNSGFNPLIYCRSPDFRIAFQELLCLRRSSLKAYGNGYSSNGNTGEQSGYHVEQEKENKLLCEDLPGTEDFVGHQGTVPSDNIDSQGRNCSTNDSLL
Procedure, shortened: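 Assay format: CHO-ADRB2 cells, 18-20hr seeding at 37C/5% CO2, then compound plus 1nM isoproterenol agonist mix for 0.5hr RT. Homogeneous time-resolved fluorescence cAMP detection after 1hr, expressed as 665/615 nm ratio.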

[16] = p53 small molecule agonists, cell-based qHTS assay: qHTS cell viability counter screen (AID 1963581); note: nearly all actives have a fitted effect of over 45% in size
Procedure, shortened: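 ATP content measured by luminescence in HCT-116 p53RE-bla cells treated 16 h at 37 C, same wells as the reporter screen.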

[17] = target: Muscarinic acetylcholine receptor M1 (Homo sapiens) (UniProt P11229); experiment: Cholinergic receptor muscarinic 1 (CHRM1) small molecule antagonists, cell-based qHTS assay (AID 1963588); note: nearly all actives have a fitted effect of over 40% in size
Procedure, shortened: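 Compounds were tested at 15 concentrations in three independent runs. Dye-loaded CHRM1-CHO cells were exposed 5 min at room temperature before stimulation by acetylcholine added at 50nM. Intracellular calcium was read kinetically on FDSS for 3 min.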

[18] = target: D(2) dopamine receptor (Homo sapiens) (UniProt P14416); experiment: Dopamine D2 receptor (DRD2) small molecule agonists, cell-based qHTS assay (AID 1963594); note: nearly all actives have a fitted effect of over 35% in size
Chain of D(2) dopamine receptor (Homo sapiens) (P14416 whole entry, looked up): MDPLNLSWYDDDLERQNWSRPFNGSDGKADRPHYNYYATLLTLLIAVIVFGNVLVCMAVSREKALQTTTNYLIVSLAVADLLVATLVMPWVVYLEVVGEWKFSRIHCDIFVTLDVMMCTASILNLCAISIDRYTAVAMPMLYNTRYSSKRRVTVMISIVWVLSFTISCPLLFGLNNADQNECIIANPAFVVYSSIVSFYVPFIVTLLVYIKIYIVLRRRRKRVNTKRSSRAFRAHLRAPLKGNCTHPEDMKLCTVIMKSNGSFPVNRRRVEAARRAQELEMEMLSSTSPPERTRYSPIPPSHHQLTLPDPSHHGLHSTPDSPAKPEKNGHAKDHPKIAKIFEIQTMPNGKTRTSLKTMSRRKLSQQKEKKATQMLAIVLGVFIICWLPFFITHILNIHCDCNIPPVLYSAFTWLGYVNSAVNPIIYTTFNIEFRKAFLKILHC
Procedure, shortened: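 cAMP accumulation in DRD2-HEK293 cells measured by HTRF after 1 h detection; compounds added 10 min before NKH477 (200nM […]) forskolin-analogue stimulation, 30 min at room temperature, with Ro20-1724 present at 0.1 mM final.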

[19] = target: D(2) dopamine receptor (Homo sapiens) (UniProt P14416); experiment: Dopamine D2 receptor (DRD2) small molecule antagonists, cell-based qHTS assay (AID 1963595; active = well fitted inhibition curve with a large enough effect in the signal ratio in the repeat runs, with a control signal flat; the % refers to the signal ratio)
Procedure, shortened: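 DRD2-HEK293; 0.1 mM Ro20-1724; cpd 10 min RT; NKH477 200 nM + quinpirole 12 nM, 30 min RT; HTRF cAMP (cAMP-d2/anti-cAMP cryptate), 665/620 nm ratio after 1 h.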

[20] = target: Beta-2 adrenergic receptor (Homo sapiens) (UniProt P07550); experiment: Adrenergic beta2 receptor (ADRB2) small molecule agonists, cell-based qHTS assay (AID 1963593);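 note: CHO cells stably overexpressing human ADRB2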
Procedure, shortened: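 CHO cells stably over-expressing ADRB2 were plated overnight at 37C, then dosed with compounds plus a stimulation mix containing 100uM IBMX and 25uM Ro-20-1724 for 0.5hr at room temperature. cAMP was measured by HTRF competition, 1hr.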
% is set by controls: 0 for no effect and ±100 for the full control effect.

Cc1cc(C)nc(Nc2ccccc2)n1
inactive: Potency [1] | Potency [2] | Potency [3] | Potency [4] | Potency [5] | Potency [6] | Potency [7] | Potency [8] | Potency [9] | Potency [10] | Potency [11] | Potency [12] | Potency [13] | Potency [14] | Potency [15]

[O]=[Cd]
inactive: Potency [1] | Potency [2] | Potency [3] | Potency [4] | Potency [5] | Potency [6] | Potency [7] | Potency [16] | Potency [9] | Potency [10] | Potency [11] | Potency [17] | Potency [12] | Potency [13] | Potency [14] | Potency [15] | Potency [18] | Potency [19]

CCCCCCCCCCCCN=C(N)N
inactive: activity change, negative = cytotoxicity [1] -1.49% [at 3.27 µM] | activity change [2] 1.72% [at 2.04 µM, stronger effect = higher value] | activation [3] 1.8% [at 2.72 µM] | activation [4] 0.159% [at 2.04 µM] | activation [5] 0.2% [at 2.33 µM] | activation [6] 0.708% [at 2.33 µM] | activity change, negative = cytotoxicity [7] -3.65% [at 2.33 µM] | activity change, negative = cytotoxicity [16] 10.9% [at 2.33 µM] | activation [9] -3.75% [at 2.33 µM] | activation [11] -1.31% [at 2.65 µM] | activity, negative = inhibition [17] 8.27% [at 2.17 µM] | activation [12] -0.462% [at 2.72 µM] | activation [13] -0.694% [at 3.27 µM] | activity change, negative = inhibition [14] 1.77% [at 3.27 µM] | activity change, negative = inhibition [15] -9.86% [at 3.27 µM] | activation [18] -4% [at 3.27 µM]

CCCCCCBr
inactive: Potency [1] | Potency [2] | Potency [3] | Potency [4] | Potency [5] | Potency [7] | Potency [8] | Potency [16] | Potency [10] | Potency [11] | Potency [17] | Potency [12] | Potency [13] | Potency [14] | Potency [18] | Potency [19]

Cc1cc(C)c(C(=O)P(=O)(C(=O)c2c(C)cc(C)cc2C)c2ccccc2)c(C)c1
inactive: Potency [1] | Potency [2] | Potency [3] | Potency [4] | Potency [5] | Potency [6] | Potency [7] | Potency [16] | Potency [10] | Potency [11] | Potency [17] | Potency [12] | Potency [13] | Potency [20] | Potency [18] | Potency [19]

CCCCCC[N+](=O)[O-]
inactive: Potency [1] | Potency [2] | Potency [3] | Potency [4] | Potency [6] | Potency [7] | Potency [8] | Potency [16] | Potency [9] | Potency [10] | Potency [11] | Potency [17] | Potency [12] | Potency [13] | Potency [14] | Potency [15] | Potency [20] | Potency [18] | Potency [19]

CCN(CC)c1nc(C)cc(OP(=S)(OC)OC)n1
inactive: Potency [1] | Potency [2] | Potency [3] | Potency [4] | Potency [5] | Potency [7] | Potency [8] | Potency [16] | Potency [9] | Potency [10] | Potency [11] | Potency [17] | Potency [12] | Potency [13] | Potency [14] | Potency [15] | Potency [18] | Potency [19]

CNC(=O)Oc1ccc(N(C)C)c(C)c1
active: Potency [5] 10.2 µM
inactive: Potency [1] | Potency [2] | Potency [3] | Potency [4] | Potency [7] | Potency [8] | Potency [16] | Potency [9] | Potency [10] | Potency [17] | Potency [12] | Potency [13] | Potency [14] | Potency [15] | Potency [18] | Potency [19]

O=C1CC[C@@]2(O)[C@H]3Cc4ccc(O)c5c4[C@@]2(CCN3CC2CC2)[C@H]1O5
inactive: Potency [1] | Potency [2] | Potency [3] | Potency [4] | Potency [5] | Potency [6] | Potency [7] | Potency [8] | Potency [9] | Potency [13] | Potency [15] | Potency [20] | Potency [18] | Potency [19]

C=CC(C)(CCC=C(C)C)OC(=O)c1ccccc1N (stereo not drawn)
inactive: Potency [1] | Potency [2] | Potency [3] | Potency [4] | Potency [5] | Potency [7] | Potency [8] | Potency [16] | Potency [9] | Potency [11] | Potency [17] | Potency [12] | Potency [13] | Potency [14] | Potency [15] | Potency [18] | Potency [19]

c1ccc(OCC2CO2)cc1 (stereo not drawn)
inactive: Potency [1] | Potency [2] | Potency [3] | Potency [4] | Potency [5] | Potency [7] | Potency [8] | Potency [9] | Potency [10] | Potency [11] | Potency [17] | Potency [12] | Potency [13] | Potency [14] | Potency [15] | Potency [20] | Potency [19]
